Test results: PubChem BioAssay (NCATS)
For some assays here: Measured potencies and affinities stand elsewhere. The source made the active and inactive calls. The rule behind the calls is not given here.

Columns and labels:
[1] = Ebola virus entry assay, green fluorescence channel
[2] = Ebola virus entry assay, blue channel fluorescence
[3] = Ebola virus entry assay, ratio channel
[4] = Ebola virus entry assay, green channel fluorescence
[5] = Ebola virus entry assay, reporter ratio channel; Channel type: primary
Throughout, for efficacy: 0% is about no effect.

| Structure (SMILES) | efficacy [1] | AC50 [2] | AC50 [3] | outcome [4] | AC50 [5] | outcome [3] | outcome [2] | outcome [5] |
| --- | --- | --- | --- | --- | --- | --- | --- | --- |
| CC(C)(C)C(=O)OCOC(=O)[C@@H]1N2C(=O)[C@@H](NC(=O)[C@H](N)c3ccccc3)[C@H]2SC1(C)C | 35% (inactive) | 12.6 µM (active) | 20 µM (active) | inactive | 20 µM (active) | – | – | – |
| C[C@]12CC[C@@H]3c4ccc(O)cc4CC[C@H]3[C@@H]1C[C@@H](O)[C@@H]2O | -24.2% (inactive) | 20 µM (active) | – | inactive | 35.5 µM (active) | inactive | – | – |
| O=c1[nH]sc2cc(Cl)ccc12 | -42.1% (inactive) | 39.8 µM (active) | – | inactive | 39.8 µM (active) | inactive | – | – |
| Cc1c(N)cccc1C(F)(F)F | 32.5% (inactive) | – | – | inactive | – | inactive | inactive | inactive |
| COC(=O)[C@H]1[C@H]2C[C@@H]3c4[nH]c5cc(OC)ccc5c4CCN3C[C@H]2C[C@@H](OC(=O)/C=C/c2ccc(O)c(OC)c2)[C@@H]1OC | -80.1% (inactive) | 3.55 µM (active) | 3.16 µM (active) | inactive | 3.16 µM (active) | – | – | – |
| Cc1c(-c2ccccc2)oc2c(C(=O)OCCN3CCCCC3)cccc2c1=O | -55.6% (inactive) | – | – | inactive | – | inactive | inactive | inactive |
| CCOC(=O)c1c(N)sc2c1CCN(Cc1ccccc1)C2 | 21.5% (inactive) | – | – | inactive | – | inactive | inactive | inactive |
| CO/N=C(/C(=O)N[C@@H]1C(=O)N2C(C(=O)O)=C(Cn3nnc(C)n3)CS[C@H]12)c1csc(N)n1 | 14.5% (inactive) | – | – | inactive | – | inactive | inactive | inactive |
| CC(C)OC(=O)c1cc2c(OCC(O)CNC(C)(C)C)cccc2[nH]1 (stereo not given) | -19.4% (inactive) | 28.2 µM (active) | 31.6 µM (active) | inactive | 31.6 µM (active) | – | – | – |
| COc1ccccc1N1CCN(CCCNc2cc(=O)n(C)c(=O)n2C)CC1 | 43.6% (inactive) | 28.2 µM (active) | – | inactive | 39.8 µM (active) | inactive | – | – |
| C[C@]12CC[C@@H]3c4ccc(O)cc4CC[C@H]3[C@@H]1CCC2=O | 55% (inactive) | 3.55 µM (active) | 10 µM (active) | inactive | 10 µM (active) | – | – | – |
| NC(=O)C(=O)N/N=C/c1ccc([N+](=O)[O-])o1 | 21.5% (inactive) | – | – | inactive | – | inactive | inactive | inactive |
| O=C(Nc1ncc([N+](=O)[O-])s1)c1cccs1 | -37.9% (inactive) | – | – | inactive | – | inactive | inactive | inactive |
| C[N+]1(CC2COC(c3ccccc3)(c3ccccc3)O2)CCCCC1 (stereo not given) | 25% (inactive) | – | – | inactive | – | inactive | inactive | inactive |
| CCN1CCN(c2cc(-c3ccc(F)cc3)c3c(n2)CCCCCC3)CC1 | 32.1% (inactive) | 1.41 µM (active) | 1.78 µM (active) | inactive | 1.78 µM (active) | – | – | – |
| O=C(O)Cc1ccc(CCNS(=O)(=O)c2ccc(Cl)cc2)cc1 | 18.5% (inactive) | – | – | inactive | – | inactive | inactive | inactive |
| Cc1cc2c(OCC(CNC(C)(C)C)OC(=O)c3ccccc3)cccc2[nH]1 (stereo not given) | 15.1% (inactive) | 25.1 µM (active) | 28.2 µM (active) | inactive | 28.2 µM (active) | – | – | – |
| CN(C)CCN(Cc1cccs1)c1ccccn1 | 21.2% (inactive) | 31.6 µM (active) | 17.8 µM (active) | inactive | 17.8 µM (active) | – | – | – |
| Nc1ccc(N=Nc2ccccc2)c(N)n1 | -23.7% (inactive) | 39.8 µM (active) | – | inactive | 39.8 µM (active) | inactive | – | – |
| O=C(OCc1ccccc1)c1ccc(O)cc1 | -29.7% (inactive) | 22.4 µM (active) | – | inactive | – | inactive | – | inactive |
| CN1CCN(c2cc3c(cc2F)c(=O)c(C(=O)O)cn3-c2ccc(F)cc2)CC1 | 8.5% (inactive) | – | – | inactive | – | inactive | inactive | inactive |
| CCN(CC)CCOc1ccc2c(c1)C(=O)c1cc(OCCN(CC)CC)ccc1-2 | 9% (inactive) | 1.41 µM (active) | 1.41 µM (active) | inactive | 1.41 µM (active) | – | – | – |
| CC(CNC1CCCCC1)OC(=O)c1ccccc1 (stereo not given) | 19.5% (inactive) | 8.91 µM (active) | 8.91 µM (active) | inactive | 8.91 µM (active) | – | – | – |
| CC1(c2ccccc2)OC(C(=O)O)=CC1=O (stereo not given) | -18.5% (inactive) | – | – | inactive | – | inactive | inactive | inactive |
| C[C@H](N)C(=O)N[C@@H](C)C(=O)NC1[C@H]2CN(c3nc4c(cc3F)c(=O)c(C(=O)O)cn4-c3ccc(F)cc3F)C[C@@H]12 (stereo not given in full) | 11% (inactive) | – | – | inactive | – | inactive | inactive | inactive |
| CCCC(=O)O[C@]1(C(=O)CCl)[C@@H](C)C[C@H]2[C@@H]3CCC4=CC(=O)C=C[C@]4(C)[C@@]3(F)C(=O)C[C@@]21C | 17% (inactive) | 35.5 µM (active) | 20 µM (active) | inactive | 20 µM (active) | – | – | – |

| Structure (SMILES) | efficacy [1] | AC50 [2] | AC50 [3] | outcome [4] | AC50 [5] | outcome [3] | outcome [2] | outcome [5] |
| --- | --- | --- | --- | --- | --- | --- | --- | --- |
| CN(C)CCN1C(=O)c2ccccc2N(C)c2ccccc21 | -25.3% (inactive) | 39.8 µM (active) | – | inactive | 39.8 µM (active) | inactive | – | – |
| C#C[C@]1(O)CC[C@H]2[C@@H]3CCc4cc(O)ccc4[C@H]3CC[C@@]21C | -19.9% (inactive) | 11.2 µM (active) | 11.2 µM (active) | inactive | 11.2 µM (active) | – | – | – |
| NC(N)=NN=C(/C=C/c1ccc([N+](=O)[O-])o1)/C=C/c1ccc([N+](=O)[O-])o1 | -41.4% (inactive) | 3.16 µM (active) | 3.16 µM (active) | inactive | 3.16 µM (active) | – | – | – |
| CC(C)n1nc(-c2cc3cc(O)ccc3[nH]2)c2c(N)ncnc21 | 37.9% (inactive) | 2.82 µM (active) | 2.24 µM (active) | inactive | 2.24 µM (active) | – | – | – |
| O=C(/C=C/c1ccc(O)c(O)c1)O[C@@H]1C[C@@](OC(=O)/C=C/c2ccc(O)c(O)c2)(C(=O)O)C[C@@H](O)[C@@H]1O | 21.8% (inactive) | 28.2 µM (active) | 20 µM (active) | inactive | 20 µM (active) | – | – | – |
| COc1ccc(CN(CCN(C)C)c2ccccn2)cc1 | 22.5% (inactive) | 15.8 µM (active) | 15.8 µM (active) | inactive | 15.8 µM (active) | – | – | – |
| N=C(N)c1ccc2cc(OC(=O)c3ccc(N=C(N)N)cc3)ccc2c1 | 15% (inactive) | – | – | inactive | – | inactive | inactive | inactive |
| CCN(CC)CCNC(C(=O)OCCC(C)C)c1ccccc1 (stereo not given) | 47.8% (inactive) | 31.6 µM (active) | 22.4 µM (active) | inactive | 22.4 µM (active) | – | – | – |
| CCOC(=O)c1ccc(OC(=O)CCCCCN=C(N)N)cc1 | -11.5% (inactive) | – | – | inactive | – | inactive | inactive | inactive |
| CC[C@H](NC(C)C)[C@H](O)c1ccc(O)c2[nH]c(=O)ccc12 | -13.2% (inactive) | – | – | inactive | – | inactive | inactive | inactive |
| CC(C)C[C@@H](N)C(=O)O | 14.3% (inactive) | – | – | inactive | – | inactive | inactive | inactive |
| CC(=O)Oc1ccc(C(c2ccc(OC(C)=O)cc2)c2ccccn2)cc1 | -19% (inactive) | – | – | inactive | – | inactive | inactive | inactive |
| COC(=O)C1=C(C)NC(C)=C(C(=O)O[C@@H]2CCCN(Cc3ccccc3)C2)[C@@H]1c1cccc([N+](=O)[O-])c1 | 39.4% (inactive) | 39.8 µM (active) | – | inactive | 35.5 µM (active) | inactive | – | – |
| CC1(C)O[C@@H]2C[C@H]3[C@@H]4CCC5=CC(=O)CC[C@]5(C)[C@@]4(F)[C@@H](O)C[C@]3(C)[C@]2(C(=O)CCl)O1 | 53.9% (inactive) | 12.6 µM (active) | 10 µM (active) | inactive | 10 µM (active) | – | – | – |
| CC(C)(C)C(=O)C(Oc1ccc(Cl)cc1)n1ccnc1 (stereo not given) | 12.3% (inactive) | 39.8 µM (active) | – | inactive | 39.8 µM (active) | inactive | – | – |
| CN(Cc1cc(Br)cc(Br)c1N)C1CCCCC1 | 17.3% (inactive) | 22.4 µM (active) | 20 µM (active) | inactive | 20 µM (active) | – | – | – |
| Clc1ccc(C(Cn2ccnc2)OCc2ccsc2Cl)c(Cl)c1 (stereo not given) | 49.7% (inactive) | 10 µM (active) | 8.91 µM (active) | inactive | 8.91 µM (active) | – | – | – |
| CC(Cc1cccc(C(F)(F)F)c1)NCCOC(=O)c1ccccc1 (stereo not given) | 23% (inactive) | 31.6 µM (active) | 28.2 µM (active) | inactive | 28.2 µM (active) | – | – | – |
| Oc1c(Cl)cc(Cl)c(Cl)c1Cc1c(O)c(Cl)cc(Cl)c1Cl | 19.2% (inactive) | 28.2 µM (active) | 15.8 µM (active) | inactive | 15.8 µM (active) | – | – | – |
| Oc1ccc(Cl)cc1Sc1cc(Cl)ccc1O | -28.7% (inactive) | 10 µM (active) | 15.8 µM (active) | inactive | 15.8 µM (active) | – | – | – |
| Cc1cccc(OCC(O)CNC(C)(C)C)c1C (stereo not given) | -12.5% (inactive) | 39.8 µM (active) | – | inactive | 39.8 µM (active) | inactive | – | – |
| CCCOc1ccc(C(=O)OCCN(CC)CC)cc1N | 35% (inactive) | 39.8 µM (active) | 22.4 µM (active) | inactive | 22.4 µM (active) | – | – | – |
| Cc1ccc(Cl)c(OCC(O)CNC(C)(C)C)c1 (stereo not given) | -22.3% (inactive) | 15.8 µM (active) | 28.2 µM (active) | inactive | 28.2 µM (active) | – | – | – |
| CC(C)(Cc1c[nH]c2ccccc12)NCC(O)COc1ccccc1C#N (stereo not given) | 48.7% (inactive) | 35.5 µM (active) | 25.1 µM (active) | inactive | 25.1 µM (active) | – | – | – |
| CCCCc1cc2ccccc2c(OCCN(C)C)n1 | -77.9% (inactive) | 8.91 µM (active) | 7.08 µM (active) | inactive | 7.08 µM (active) | – | – | – |
| Clc1ccccc1C(c1ccccc1)(c1ccccc1)n1ccnc1 | 24.5% (inactive) | 39.8 µM (active) | – | inactive | 39.8 µM (active) | inactive | – | – |
